Screens deposited in PubChem by several laboratories.
tim23-1 inh: growth inhibitors of tim23-1 mutant yeast, primary screen, luminescence, uHTS; S. cerevisiae tim23-1 growth, BacTiter-Glo luminescence, 24 h; inhibition, % at 20 µM; actives 1.3% (n = 330,000); AID 463212, 2010;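 active = growth inhibition of the mutant yeast at or above 50%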;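 note: temperature-sensitive mutant grown at 25 °C; plate controls were DMSO-treated mutant yeast for no effect and medium wells lacking yeast for full effect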
PfHsp90 yeast 2: growth inhibition of PfHsp90-expressing yeast, primary screen, antimalarial PfHsp90 inhibitor project, S. cerevisiae, BacTiter-Glo luminescence, single point, set 2; actives 0.32% (n = 310,000); BacTiter-Glo ATP, 48 h; yeast lacking PDR1 and PDR3 efflux regulators; inhibition, % at 9.4 µM; AID 504621, 2011;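 active = every replicate shows inhibition above about 80%, whatever the replicate mean, limit read from the data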;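 note: 0% = DMSO neutral controls and 100% = 20 µM radicicol positive controls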
SKKanGAS inh: S. pyogenes SKKanGAS growth inhibitors in kanamycin, primary screen, streptokinase expression inhibitor project, SKKanGAS strain, BacTiter-Glo luminescence; 6 h; inhibition, % at 7.5 µM; actives 1.3% (n = 300,000); AID 1662, 2009;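 active = mean replicate score, as percent of positive control median, at least 50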;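 note: strain carries kanamycin resistance gene driven by streptokinase promoter and grows in 40 µg/ml kanamycin; loss of luminescence reflects streptokinase promoter inhibition or plain growth inhibition; 0% = median of DMSO wells and 100% = positive control at its reference dose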
TIM10 inh: growth inhibitors of isogenic TIM10 control yeast, primary screen, counter-screen for tim10-1 yeast inhibitor project, luminescence, uHTS. S. cerevisiae TIM10 strain growth, BacTiter-Glo luminescence, 24 h. inhibition, % at 10 µM. actives 1.4% (n = 330,000);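 active = inhibition of 40% or more at the single tested concentration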;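 note: wild-type TIM10 isogenic control strain grown at permissive 25 °C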
tim10-1 inh: growth inhibitors of tim10-1 mutant yeast, primary screen, luminescence, uHTS | S. cerevisiae tim10-1 ts strain growth, BacTiter-Glo, 24 h | inhibition, % at 20 µM | actives 2.2% (n = 330,000);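 active = inhibition of at least 40%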;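 note: mutant grown at 25 °C; 0% = DMSO wells with yeast and 100% = wells holding no yeast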
EBI2 block: EBI2 receptor antagonists, beta-arrestin recruitment, primary screen, cell-based, luminescence, 7a,25-OHC stimulation, uHTS; 7a,25-OHC stimulated; inhibition, % at 5 µM; actives 0.81% (n = 360,000); in the data active = inhibition above about 38%;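 note: enzyme fragment complementation signal reports receptor beta-arrestin coupling in cells; 0% = agonist plus DMSO wells and 100% = wells without agonist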
Target sequence (P32249 whole entry, looked up, the tested form may be a part): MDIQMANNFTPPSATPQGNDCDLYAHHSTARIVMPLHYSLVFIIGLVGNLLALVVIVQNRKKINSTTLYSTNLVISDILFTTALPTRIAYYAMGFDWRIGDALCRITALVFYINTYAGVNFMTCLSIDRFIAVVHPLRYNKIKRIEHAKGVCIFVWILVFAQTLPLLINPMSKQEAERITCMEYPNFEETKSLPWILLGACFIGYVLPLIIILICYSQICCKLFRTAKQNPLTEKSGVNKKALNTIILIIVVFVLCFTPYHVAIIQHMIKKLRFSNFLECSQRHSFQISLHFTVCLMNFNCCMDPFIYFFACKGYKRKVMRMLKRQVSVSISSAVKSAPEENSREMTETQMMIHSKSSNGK
Active calls of the source: *; / = no result shown; + = active, no number. An excerpt weighted towards active compounds, which were near 4.7% of everything screened.

SMILES	tim23-1 inh	PfHsp90 yeast 2	SKKanGAS inh	TIM10 inh	tim10-1 inh	EBI2 block
Cc1ccc(C(=O)N2CCN(c3ccccn3)CC2)cc1[N+](=O)[O-]	9	6	4	8	10	-2
C/C(CC(=O)Nc1ccc(Cl)c(C(F)(F)F)c1)=N\NC(=O)c1cc2ccccc2cc1O	39	-5	95*	20	38	6
CCc1ccc(C(O)c2ncc(-c3ccc(C)cc3)[nH]2)cc1 (stereo not drawn)	/	/	/	/	/	21
Cc1ccc(C(=O)N2CCN(Cc3ccccc3)CC2)o1	-2	-25	1	12	0	-14
COc1ccc(Nc2nc(NN)nc(Nc3ccc(OC)cc3)n2)cc1	45	-5	50*	39	33	6
CCCCNc1c(-c2ccc(OC)c(SC(C)CC)c2)nc2ccc(Cl)cn12 (stereo not drawn)	28	18	/	16	9	21
O=C(CSc1nc2ccccc2[nH]1)Nc1nc(-c2cccc(Br)c2)cs1	31	4	80*	21	3	-4
CCOC(=O)C1=C(C)N=c2s/c(=C\c3ccc(O)c([N+](=O)[O-])c3)c(=O)n2C1c1ccccc1OC (stereo not drawn)	30	-27	58*	13	7	2
O=C(O)CN1C(=O)/C(=C\c2cc([N+](=O)[O-])ccc2OCc2ccccc2Cl)SC1=S	30	-11	55*	13	28	13
CC1CCCN(S(=O)(=O)c2ccc(C(=O)Nc3nnc(C4=COCCO4)o3)cc2)C1 (stereo not drawn)	-7	/	66*	-7	10	9
FC(F)(F)c1cc(-c2ccccc2)nc(N2CCCCC2)n1	10	18	84*	-9	9	-1
Cc1cc(C)n(C(=O)/C(C#N)=N\Nc2ccccc2[N+](=O)[O-])n1	-8	-17	-7	-25	-83	3
O=C(Nc1ccc2c(c1)CCC2)c1cc(=O)[nH]c2ccccc12	-3	-2	4	-6	8	-3
O=C1C=CC(=O)N1c1ccc(Nc2ccccc2)cc1	/	126*	/	/	/	-13
O=c1cc(/N=C/c2coc3c(ccc4ccccc43)c2=O)[nH]c(=S)[nH]1	0	-1	87*	2	16	-2
Nc1nc(CN2CCN(c3ccccc3)CC2)nc(N2CCCc3ccccc32)n1	29	-13	88*	24	38	-6
COc1cc(-c2nc(-c3ccccc3)c(-c3ccc(F)cc3)[nH]2)cc2c1OCO2	-6	-31	-6	14	4	18
Cc1ncoc1C(=O)NC1CC(C)(C)Cc2c1cnn2-c1ccccc1 (stereo not drawn)	9	-2	0	9	16	-5
CCCCc1nnc(NC(=O)CSCc2cc(=O)n3cc(C)sc3n2)s1	-4	7	-3	-3	-5	-3
CCOC(=O)C1=C(C)n2c(s/c(=C/c3cccc([N+](=O)[O-])c3)c2=O)=NC1c1ccc(O)c(OC)c1 (stereo not drawn)	43	-5	67*	29	39	8
Cc1cc(=O)oc2cc(OCC(=O)N3CCN(C(=O)C4COc5ccccc5O4)CC3)ccc12 (stereo not drawn)	4	-12	78*	7	3	-4
COc1ccc(Oc2nc(SC)nc3ccsc23)cc1	32	0	16	24	19	-7
CCCCC(=O)Nc1ccc(C(=O)NNC(=S)NC(=O)c2cccs2)cc1	24	/	67*	14	7	-21
COc1ccc(Nc2c([N+](=O)[O-])ccc3c2=NC2(CCCCC2)N=3)cc1	47	-3	5	38	36	61*
O=C(COc1ccccc1)Nc1cccc(-c2nc3cc4ccccc4cc3[nH]2)c1	39	/	67*	-6	9	24
SMILES	tim23-1 inh	PfHsp90 yeast 2	SKKanGAS inh	TIM10 inh	tim10-1 inh	EBI2 block
O=Cc1c(NCc2ccccc2F)c2ccccc2[nH]c1=O	22	-5	-5	-2	12	-17
O=[N+]([O-])c1ccc(Cl)c(/C=N/n2c(COc3ccccc3)n[nH]c2=S)c1	10	-19	1	11	30	-2
O=S(=O)(Nc1ccon1)c1ccc(F)c(F)c1	-3	-9	4	-2	7	3
Oc1ccc(C[C@H]2CNC(=S)N2CC2CCCN2C[C@H](Cc2ccc(O)cc2)N2C[C@H](Cc3ccccc3)N(CC3CCCCC3)C2=S)cc1 (stereo partly drawn)	/	-8	/	/	/	28
CC(C)=CCc1c(-c2ccc(O)cc2O)oc2c3c(cc(O)c2c1=O)OC(C)(C)C=C3	39	/	108*	16	26	/
COc1ccccc1CNC(=O)C1CCN(C(=O)c2sccc2-n2cccc2)CC1	12	-9	-4	1	9	-8
COc1cc(OC)cc(C(=O)NNC(=O)CCc2nc3ccccc3c(=O)[nH]2)c1	-15	-6	/	8	-9	6
Cc1cc(C(=O)N/N=C/c2cc(Br)cc([N+](=O)[O-])c2O)c2ccccc2n1	36	-3	106*	25	29	26
COc1ccc(OC)c(/C=C/c2ccc3cccc(O)c3n2)c1	33	-13	90*	1	35	23
C=CCN1C(c2cccc(C(F)(F)F)c2)=CS/C1=C(/C#N)c1nnc(N2CCOCC2)n1-c1ccccc1	18	-9	2	32	15	4
COc1ccc(C(=O)N/N=C/c2sc3ccccc3c2O)cc1	/	100*	33	/	/	8
COCCCn1c(N)c(-c2nc3ccccc3n2C)c2nc3ccccc3nc21	28	44	9	28	10	5
CCCN1Cc2cccc(C(=O)N3CCN(c4ccc(F)cc4)CC3)c2C1=O	6	-5	2	8	10	-3
Cc1c(-c2ccccc2)nc2ccccc2c1C(=O)Nc1ccncc1	-6	7	-1	-1	5	-25
O=C1N=c2ccccc2=C1c1sc(=S)n(NC(=O)c2ccccc2)c1O	18	-15	-1	7	17	-1
O=C1C(Cl)=C(NCCc2ccccc2)C(=O)c2ccccc21	/	116*	/	/	/	-13
COc1ccc(C(=O)COC(=O)c2cc([N+](=O)[O-])ccc2N2CCOCC2)c(OC)c1	-44	+	-3	-115	-28	40
Cc1ccc2nsnc2c1S(=O)(=O)N(Cc1cc2cccc(C)c2[nH]c1=O)CC1CCCO1 (stereo not drawn)	8	/	2	28	20	-23
Cc1ccccc1C(=O)Nc1ccc2c(c1)OCCO2	19	-3	2	10	13	-1
CC(C)c1ccc(OCC(=O)NNC(=S)NC(=O)c2cccs2)c(Br)c1	31	-16	78*	23	34	-6
